High-throughput results from PubChem.
The sample as a whole holds a higher share of hits than the screen did.
DT40 TDP1 CPT: growth inhibition of DT40 Tdp1-/-;hTDP1 cells with camptothecin (screen for TDP1 inhibitors). chicken DT40 Tdp1-/-;hTDP1 cells + 20 nM CPT, ATP luminescence, 48 h. Potency, µM (titrated, usually from 46.2 µM), without a hit: at the top dose activity change, negative = growth inhibition, hits mostly inhibitors. actives 12% (n = 420,000). AID 686979; also: potency is read from the fitted curve at half-maximal effect; nearly all actives have a fitted effect of over 55% in size
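Chicken DT40 Tdp1-/- cells complemented with human TDP1, 400 cells/well, exposed to compounds plus 20 nM camptothecin for at least 48 h at 37 C; viability read as ATP content by CellTiter-Glo luminescence.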
IL1B secr inh: blocks inflammasome-driven IL-1 beta release; THP-1 LPS/ATP IL-1B secretion, AlphaLISA, 16 h; active compounds read low; activity change, % at 57.5 µM; actives 4.7% (n = 360,000); AID 743279; in the data active = activity change below about -50%; inconclusive = mostly about -30% to -49%
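Secreted IL-1B measured by AlphaLISA bead assay after 16 h compound exposure of THP-1 cells; compounds (final up to 57.5 uM) added 1 h before LPS (250 ng/mL) and ATP (1.25 mM) stimulation; lower signal means less secretion.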
12-LOX inh: inhibitors of human 12S-lipoxygenase ALOX12. P18054. purified 12hLO, xylenol orange hydroperoxide absorbance. Potency, µM (highest dose often 108 µM), without a hit: top-dose activity change, negative = inhibition, most hits filed as inhibitors. actives 1.1% (n = 580,000); also: potency is read from the fitted curve at half-maximal effect
Target sequence (P18054 whole entry, looked up): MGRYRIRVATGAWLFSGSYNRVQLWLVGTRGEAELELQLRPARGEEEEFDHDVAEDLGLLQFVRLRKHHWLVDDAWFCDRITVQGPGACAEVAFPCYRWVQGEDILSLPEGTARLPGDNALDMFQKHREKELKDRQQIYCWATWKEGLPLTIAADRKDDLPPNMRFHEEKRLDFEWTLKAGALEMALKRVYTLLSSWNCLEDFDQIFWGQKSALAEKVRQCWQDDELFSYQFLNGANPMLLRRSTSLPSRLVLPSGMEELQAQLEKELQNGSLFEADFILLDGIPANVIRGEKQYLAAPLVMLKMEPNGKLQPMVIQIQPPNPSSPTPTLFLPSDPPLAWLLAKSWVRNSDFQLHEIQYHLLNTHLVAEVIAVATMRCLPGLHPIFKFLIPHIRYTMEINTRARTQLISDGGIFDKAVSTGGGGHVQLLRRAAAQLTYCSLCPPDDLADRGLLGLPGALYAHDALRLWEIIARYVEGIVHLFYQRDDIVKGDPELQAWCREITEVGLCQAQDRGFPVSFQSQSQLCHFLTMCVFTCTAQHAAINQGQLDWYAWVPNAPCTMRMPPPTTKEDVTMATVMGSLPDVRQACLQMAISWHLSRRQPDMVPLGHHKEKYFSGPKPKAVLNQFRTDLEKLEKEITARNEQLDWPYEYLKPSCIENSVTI
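Purified human 12hLO (150 nM final) in 25 mM Hepes, 0.01% Triton X-100, pH 7.0 was preincubated 15 min at room temperature with compound. Then 40 uM arachidonic acid was added, 30 min. Hydroperoxide was read by Fe-XO absorbance ratio 573/405 nm.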
HT1080-NT tox: kills 2HG-producing HT-1080-NT fibrosarcoma cells; HT-1080-NT fibrosarcoma viability, CellTiter-Glo ATP luminescence, 48 h; Potency, µM (series often up to 46.1 µM), for the others: at the top dose activity, negative = less viability, most hits filed as cytotoxic; actives 1.6% (n = 360,000);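 also: NT is the 2HG producing partner of a matched IDH1 knockdown line; potency is read from the fitted curve at half-maximal effect; 0% = DMSO-treated cells and -100% = media-only wells without cells; nearly all actives have a fitted effect of over 55% in size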
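A 48-hour cytotoxicity screen used HT-1080-NT cells plated 2 hours before compound delivery. ATP-based CellTiter-Glo luminescence measured viability, normalized to DMSO and no-cell controls.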
HT1080 IDH1KD tx: HT-1080 IDH1 knockdown cell toxicity (counter line); HT-1080 IDH1 knockdown viability, ATP luminescence, 48 h; Potency, µM (doses to about 46.1 µM), for inactives: at the top dose activity, negative = toxicity, hits mostly cytotoxic; actives 2% (n = 360,000); AID 686971;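 also: potency is read from the fitted curve at half-maximal effect; 0% = DMSO wells and -100% = cell-free medium wells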
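Luminescent ATP read-out (CellTiter-Glo, 10 min at room temperature) after 48 h compound exposure at 37 °C gave viability of IDH1-knockdown HT-1080 cells. Activity was normalised to DMSO and cell-free wells, then fitted as concentration-response curves.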
DT40 TDP1 no CPT: qHTS for Inhibitors of human tyrosyl-DNA phosphodiesterase 1 (TDP1): qHTS in cells in absence of CPT | DT40 Tdp1-/- hTDP1 cells, no CPT, ATP luminescence, 48 h | Potency, µM (top dose mostly 46.2 µM), for inactives: top-dose activity change, negative = growth inhibition, hits mostly inhibitors | actives 15% (n = 420,000); also: potency is read from the fitted curve at half-maximal effect; nearly all actives have a fitted effect of over 55% in size
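Growth of hTDP1-complemented DT40 Tdp1-knockout cells is measured by ATP luminescence after at least 48 hr compound exposure at 37 °C, with DMSO substituting for the 20 nM CPT used in the parallel screen.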
* = called active by the depositor; i = inactive; ? = inconclusive; · = not tested or not shown; [ ] = dose if it differs, or a comment. Unless noted, calls follow the shape of the dose curve; as a rule, active = well fitted curve in the direction sought with a large enough effect; inconclusive = small, poorly fitted or top-dose-only effect, or another doubt; inactive = no such curve, though single readings can be large; an effect the other way counts as inactive or inconclusive. Unless noted, % is scaled to controls: 0 for no effect and ±100 for the full control effect.

SMILES | DT40 TDP1 CPT | IL1B secr inh | 12-LOX inh | HT1080-NT tox | HT1080 IDH1KD tx | DT40 TDP1 no CPT
Cc1oc2cc3oc(=O)c(CCC(=O)NCCc4ccccc4F)c(C)c3cc2c1C | 23µM* | · | -9% | · | · | 23µM*
Cc1cccc(C)c1NC(=O)Cn1cc(C(=O)c2ccco2)c2ccccc21 | ? | · | -19% | · | · | ?
COCCNc1oc(-c2ccc(S(=O)(=O)N3CCCC3)cc2)nc1C#N | · | · | -7% | · | · | ·
COCCN[C@H]1[C@@H]2OC[C@@H](O2)[C@@H](NCc2ccc(-c3ccccc3)cc2)[C@@H]1O | · | · | 139%[176 µM] | · | · | ·
O=C(Oc1cccc2cccnc12)c1ccc2ccccc2c1 | · | · | 4% | · | · | ·
COCCCn1c(=O)c2ccccc2n(Cc2cc(C(=O)OC)ccc2OC)c1=O | -24% | 0 | ? | 0% | -13% | -22%
O=C1NC(=Nc2cccnc2)S/C1=C/c1ccc(F)cc1 | 2.9µM* | 13 | 45% | ? | ? | 3.3µM*
CCS(=O)(=O)CC(=O)N1CCn2nc(C(=O)Nc3ccccc3)cc2C1 | · | · | 43% | · | · | ·
COc1ccccc1C(=O)Nc1cccc(NC(=O)c2ccccc2C)c1 | ? | -70* | 0% | 8% | -12% | ?
CSCCC(NS(=O)(=O)c1cccc(C(F)(F)F)c1)C(=O)N(C)Cc1ccc2c(c1)OCCO2 (stereo not drawn) | ? | -1 | ? | 0% | -1% | ?
COc1cc(C(=O)N2CC(=O)Nc3ccc(C)cc3C2c2ccccc2)cc(OC)c1OC (stereo not drawn) | · | · | 24% | · | · | ·
O=C(CCNC(=O)c1ccc(Cl)cc1)Nc1ccc(S(=O)(=O)N2CCOCC2)cc1 | ? | 16 | 242% | -3% | -3% | -4%
Cc1ccc(S(=O)(=O)NCc2ccccc2S(=O)(=O)N2CCCCC2)cc1C | · | · | -53% | · | · | ·
Cc1[nH]n(-c2cccc3ccccc23)c(=O)c1/C=N/NC(=O)c1cccc([N+](=O)[O-])c1 | 2.1µM* | 32 | 45µM* | ? | ? | 1.3µM*
O=C(c1ncn[nH]1)N1CCN(Cc2cn(-c3ccccc3)nn2)CC1 | · | · | 13% | · | · | ·
COC[C@@H]1CN(C(=O)c2ccc(OC)nc2)C[C@H]1c1nc(C2CC2)no1 | · | · | 41% | · | · | ·
Cc1ccc(NC(=O)CSc2nncs2)cc1Cl | -14% | -21 | 0% | 2% | 1% | -2%
Cc1cccc(N2CCN(C(=O)CCCn3ncn4c(cc5occc54)c3=O)CC2)c1C | ? | · | -17% | · | · | 26µM*
CSc1ccc(CNC(=O)c2cc3n(n2)CC(c2ccc(Cl)cc2)OC3)cc1 (stereo not drawn) | · | · | -13% | · | · | ·
O=C(O)C/C(=C/c1c(Cl)cccc1Cl)c1nc2ccccc2o1 | · | · | -10% | · | · | ·
CC(C)C[C@H](N)c1cn([C@@H](CCCCN)C(=O)N2CCNCC2)nn1 | 8.2µM* | ? | 0% | 1.6µM* | 1.2µM* | 6.5µM*
CCCCCCCCCCOc1ccc(C(=O)OCC(=O)c2ccc(Cl)cc2)cc1 | · | · | 1% | · | · | ·
C#CCNC(=O)C1=C[C@H](c2cn(C(C)=O)c3ccccc23)C[C@H](OCc2ccc(CO)cc2)O1 | 18µM* | -17 | -11% | -2% | -1% | 16µM*
CNC(=O)N1CCC(C2CCN(C(=O)c3ccco3)C2)CC1 (stereo not drawn) | · | · | -8% | · | · | ·
COC(=O)c1cc(O)cc(OC)c1Oc1cc(C)cc(O)c1C(=O)O | 1.2µM* | ? | ? | 23µM* | ? | 1µM*
SMILES | DT40 TDP1 CPT | IL1B secr inh | 12-LOX inh | HT1080-NT tox | HT1080 IDH1KD tx | DT40 TDP1 no CPT
CC(C)CCN(CC(N)=O)C1CC1 | · | · | -26% | · | · | ·
Cc1sc2c(c1C)CN(C(C)C)CN2C(=O)c1ccccc1 | · | · | 6.3µM* | · | · | ·
CCn1nc(NC(=O)CC(C)C)c2cc3ccc(C)cc3nc21 | 29µM* | 2 | -10% | -2% | -2% | ?
Cc1ccc(Nc2nc(-c3cccnc3)nc3ccccc23)cc1 | 18µM* | -67* | ? | ? | ? | 8.2µM*
OCCNc1nc2ccccc2n1CCN1CCCCC1 | -13% | -7 | ? | 3% | 21% | 2%
Cc1ccc(S(=O)(=O)N(C)c2ccccc2C(=O)N2CCOCC2)cc1 | 0% | 1 | i | -2% | 0% | -12%
CN(C)CCNc1ncnc2c1sc1nc(-c3ccccc3)c3c(c12)CCCC3 | ? | -76* | ? | 10µM* | 18µM* | 23µM*
CCCCNc1c(-c2cccc(-c3ccc(OC)cc3)c2)nc2ccc(C)cn12 | 23µM* | -100* | -20% | ? | ? | 18µM*
Cc1nnc(NC(=O)CSc2nc3c(c(=O)n(C)c(=O)n3C)n2C(C)C)s1 | -1% | 54 | ? | 4% | 20% | -20%
O=C(NNc1ccccc1Br)C(O)(c1cccc(C(F)(F)F)c1)c1cccc(C(F)(F)F)c1 | 29µM* | -59* | -32% | 21µM* | ? | 15µM*
COC(=O)c1c(C)oc2ccc(N(C(C)=O)S(=O)(=O)c3ccccc3)cc12 | 15µM* | -2 | -9% | -9% | ? | -105%
CCN(C(=O)COC(=O)C1=COCCO1)c1ccccc1 | 6% | -21 | 5% | 3% | -1% | 6.5µM*
O=C(NC1CCCc2c1cnn2-c1cc(F)cc(F)c1)c1ccccn1 (stereo not drawn) | ? | -16 | i | -8% | -18% | -21%
COc1ccc2ccccc2c1CNC(C)CCc1ccccc1 (stereo not drawn) | 9.2µM* | · | ? | ? | 18µM* | ?
CN(C)C(=O)c1cccc(-c2cc(NC=O)c3ncc(-c4ccc(F)cc4)n3c2)c1 | ? | 82 | -21% | ? | ? | 16µM*
COc1ccc(CCNC(=O)C2CC(c3ccc(C(F)(F)F)cc3)=NO2)cc1 (stereo not drawn) | ? | 5 | 0% | 11% | 6% | 15µM*
